From PubChem BioAssay AID1117264 (The Scripps Research Institute Molecular Screening Center, 2014)
In all, about 89,000 compounds went through this assay and about 440 (0.49%) were called active. The sample holds actives, similar compounds and a random draw of the others, so the mix is not that of the screen. Values without a mark were called inactive.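 The calls were made as follows: active = inhibition above the mean inhibition across all screened compounds plus 3 SD (cut at about 11% in these data); inactive = the rest.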

Molecular target: RNA-editing ligase 1, mitochondrial (Trypanosoma brucei brucei) (UniProt P86926)
Experiment: TbREL1 RNA ligase inhibitors, primary screen, biochemical, FRET fluorescence (AID 1117264);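 also: 0% = plate median of test wells and 100% = NSC42067 control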
Conditions: TbREL1 RNA ligation, at 9.66 µM, stronger effect = higher value

Sequence of RNA-editing ligase 1, mitochondrial (Trypanosoma brucei brucei) (P86926 whole entry, looked up): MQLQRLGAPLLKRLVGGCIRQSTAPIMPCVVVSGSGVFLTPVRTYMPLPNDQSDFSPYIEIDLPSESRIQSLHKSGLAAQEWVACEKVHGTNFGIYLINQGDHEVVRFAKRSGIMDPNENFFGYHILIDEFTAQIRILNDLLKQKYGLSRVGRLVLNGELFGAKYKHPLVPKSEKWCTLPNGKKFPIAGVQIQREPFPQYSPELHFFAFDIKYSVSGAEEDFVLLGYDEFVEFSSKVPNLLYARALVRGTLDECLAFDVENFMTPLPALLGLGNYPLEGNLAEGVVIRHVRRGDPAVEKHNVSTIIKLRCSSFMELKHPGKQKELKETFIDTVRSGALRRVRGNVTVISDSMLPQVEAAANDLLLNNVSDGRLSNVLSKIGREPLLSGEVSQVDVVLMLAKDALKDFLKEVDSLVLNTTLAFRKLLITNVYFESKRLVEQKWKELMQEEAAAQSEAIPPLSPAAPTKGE

SMILES	inhibition
Nn1c(SCC(=O)NC2CCCc3ccccc32)nnc1C1CC1 (stereo not given)	0.24%
Cc1ccc(Cn2c(C)c(C(=O)NCc3ccccc3C(F)(F)F)sc2=O)cc1	0.6%
O=C(C1CCCN1S(=O)(=O)c1ccccc1)N1CCc2ccccc2C1 (stereo not given)	3.88%
COc1cc(NC(=O)CSC(=S)N2CCCC2)c(OC)cc1Cl	6.87%
Cc1ccccc1NC(=O)Cn1cc(C(=O)C2CC2)c2ccccc21	2.47%
COc1ccc(OC)c(NC(=O)c2cccc(S(=O)(=O)N3CCN(C(C)=O)CC3)c2)c1	-0.85%
Cc1cccc(C(=O)Nc2ccc3c(c2)C(=O)N(CC(C)C)C3=O)c1	5.77%
CC1(C)CC(N2CCN(C(c3ccccc3)c3ccccc3)CC2)=CC(=[N+]2CCCCC2)C1	20.5% (active)
COC(=O)C1=C(C)N(c2ccc(Br)cc2)C(=O)/C1=C\c1ccco1	4.92%
CCOC(=O)c1ccc(NC(=S)N2CCCC2)cc1	-1.43%
Cc1nc(C)c(C(=O)Nc2cccc(C)c2C)o1	-2.18%
COC(=O)CN1C(=O)[C@H]2[C@@H](/C=C/c3ccccc3)N3C(=O)CN(CC4CC4)C(=O)[C@@]3(Cc3ccccc3)[C@H]2C1=O	-1.86%
CCOC(=O)N1CCN(Cc2nc(Cc3cccc(C(F)(F)F)c3)no2)CC1	1.05%
CCOc1ccc(NC(=O)CN(C)CC(=O)NC(C)c2ccccc2)cc1OCC (stereo not given)	2.99%
CC(C)Cc1nnc(NC(=O)CN2C(=O)NC3(CCCCC3)C2=O)s1	4.69%
CCOc1cc2[nH]c(=O)n(Cc3ccc(C(=O)NCCCN4CCCC4=O)cc3)c(=O)c2cc1OCC	-3.44%
O=C(Nc1ccc2nccnc2c1)c1ccco1	-2.66%
COCc1c(N)c(C)nc(Cl)c1C#N	11.8% (active)
Cc1ccc(C(=O)Cc2nnc(C)s2)cc1	-0.4%
Cc1nnsc1C(=O)Nc1cccc(Cl)c1C	11.4% (active)
O=C(Nc1n[nH]c(C(F)(F)F)n1)c1cccs1	0.59%
Cc1cc(NC(=O)C(C)N2C(=O)c3ccccc3S2(=O)=O)no1 (stereo not given)	3.27%
O=C(NCc1ccccc1)[C@H]1CCCN1C(=O)[C@H]1CCCN1C(=O)N1CCOCC1	-0.82%
CCC1CCCCN1CCCNC(=O)C1CCC(Cn2c(=O)[nH]c3ccccc3c2=O)CC1 (stereo not given)	0.83%
COc1cc(/C=C/C(=O)OCC(=O)NC2CC2)cc(OC)c1OC	8.18%
